# ChEMBL document CHEMBL2218924, “A broad activity screen in support of a chemogenomic map for kinase signalling research and drug discovery” (Biochem J, 2013)
# Assays:
# [1] = target: Mitogen-activated protein kinase 11 (Homo sapiens) (UniProt Q15759); details: at 1 µM
# [2] = target: Mitogen-activated protein kinase 11 (Homo sapiens) (UniProt Q15759); details: at 10 µM
# [3] = target: T1, Mitogen-activated protein kinase 13 (Homo sapiens) (UniProt O15264); details: at 1 µM
# T1 sequence (whole entry): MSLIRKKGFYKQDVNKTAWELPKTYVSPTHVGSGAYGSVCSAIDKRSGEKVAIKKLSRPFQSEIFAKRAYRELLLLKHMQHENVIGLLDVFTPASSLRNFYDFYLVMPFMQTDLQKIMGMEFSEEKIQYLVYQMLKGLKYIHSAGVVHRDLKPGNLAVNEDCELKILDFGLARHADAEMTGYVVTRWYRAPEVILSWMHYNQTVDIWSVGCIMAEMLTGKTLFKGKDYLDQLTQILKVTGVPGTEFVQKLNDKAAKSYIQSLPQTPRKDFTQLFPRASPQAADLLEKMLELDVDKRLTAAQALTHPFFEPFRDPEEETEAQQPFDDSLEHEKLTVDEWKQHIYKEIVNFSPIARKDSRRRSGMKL
# [4] = target: T1, Mitogen-activated protein kinase 13 (Homo sapiens); details: at 10 µM
# [5] = target: T2, Serine/threonine-protein kinase Sgk1 (Homo sapiens) (UniProt O00141); details: at 1 µM
# T2 sequence (whole entry): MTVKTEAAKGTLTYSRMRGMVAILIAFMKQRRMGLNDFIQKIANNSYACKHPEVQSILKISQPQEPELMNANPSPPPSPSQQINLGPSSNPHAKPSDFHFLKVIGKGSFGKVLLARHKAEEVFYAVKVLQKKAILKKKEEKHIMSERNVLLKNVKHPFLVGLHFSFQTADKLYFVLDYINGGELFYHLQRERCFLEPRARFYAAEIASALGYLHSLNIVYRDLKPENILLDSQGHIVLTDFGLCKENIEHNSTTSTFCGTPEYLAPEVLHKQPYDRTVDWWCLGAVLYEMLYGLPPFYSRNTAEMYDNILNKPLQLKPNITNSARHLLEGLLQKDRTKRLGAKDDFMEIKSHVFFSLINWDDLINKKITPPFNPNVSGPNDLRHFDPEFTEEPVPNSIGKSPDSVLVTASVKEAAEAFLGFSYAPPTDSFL
# [6] = target: T2, Serine/threonine-protein kinase Sgk1 (Homo sapiens); details: at 10 µM
# [7] = target: T3, Serine/threonine-protein kinase Sgk2 (Homo sapiens) (UniProt Q9HBY8); details: at 1 µM
# T3 sequence (whole entry): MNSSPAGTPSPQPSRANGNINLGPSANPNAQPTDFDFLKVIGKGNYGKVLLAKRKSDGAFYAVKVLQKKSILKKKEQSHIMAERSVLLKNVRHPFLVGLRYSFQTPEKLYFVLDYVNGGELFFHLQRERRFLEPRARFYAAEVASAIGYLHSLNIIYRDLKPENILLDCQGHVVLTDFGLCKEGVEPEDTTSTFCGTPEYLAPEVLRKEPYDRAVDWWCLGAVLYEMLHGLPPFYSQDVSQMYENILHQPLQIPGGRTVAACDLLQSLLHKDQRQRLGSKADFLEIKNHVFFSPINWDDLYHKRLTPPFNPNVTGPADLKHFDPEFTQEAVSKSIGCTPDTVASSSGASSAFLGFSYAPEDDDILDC
# [8] = target: T3, Serine/threonine-protein kinase Sgk2 (Homo sapiens); details: at 10 µM
# [9] = target: T4, Serine/threonine-protein kinase Sgk3 (Homo sapiens) (UniProt Q96BR1); details: at 10 µM
# T4 sequence (whole entry): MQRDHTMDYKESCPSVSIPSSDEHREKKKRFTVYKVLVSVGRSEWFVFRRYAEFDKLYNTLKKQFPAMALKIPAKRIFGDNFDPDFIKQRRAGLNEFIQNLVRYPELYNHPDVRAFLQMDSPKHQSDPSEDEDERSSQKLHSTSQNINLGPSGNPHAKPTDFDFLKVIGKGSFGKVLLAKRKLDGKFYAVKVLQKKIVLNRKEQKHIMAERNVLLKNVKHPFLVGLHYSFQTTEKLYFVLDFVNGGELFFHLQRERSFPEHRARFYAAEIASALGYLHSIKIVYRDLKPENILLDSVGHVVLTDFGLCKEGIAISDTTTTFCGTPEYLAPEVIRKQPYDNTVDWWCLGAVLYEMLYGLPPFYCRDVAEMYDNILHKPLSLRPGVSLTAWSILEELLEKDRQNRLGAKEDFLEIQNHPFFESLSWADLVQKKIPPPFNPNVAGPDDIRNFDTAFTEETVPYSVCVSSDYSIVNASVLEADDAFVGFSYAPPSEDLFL
# [10] = target: Serine/threonine-protein kinase SIK1 (Homo sapiens) (UniProt P57059); details: at 1 µM
# [11] = target: Serine/threonine-protein kinase SIK1 (Homo sapiens) (UniProt P57059); details: at 10 µM
# [12] = target: SRSF protein kinase 1 (Homo sapiens) (UniProt Q96SB4); details: at 1 µM
# [13] = target: SRSF protein kinase 1 (Homo sapiens) (UniProt Q96SB4); details: at 10 µM
# [14] = target: SRSF protein kinase 2 (Homo sapiens) (UniProt P78362); details: at 1 µM
# [15] = target: SRSF protein kinase 2 (Homo sapiens) (UniProt P78362); details: at 10 µM
# [16] = target: Serine/threonine-protein kinase 33 (Homo sapiens) (UniProt Q9BYT3); details: at 1 µM
# [17] = target: Serine/threonine-protein kinase 33 (Homo sapiens) (UniProt Q9BYT3); details: at 10 µM
# [18] = target: Serine/threonine-protein kinase PLK2 (Homo sapiens) (UniProt Q9NYY3); details: at 1 µM
# [19] = target: Serine/threonine-protein kinase PLK2 (Homo sapiens) (UniProt Q9NYY3); details: at 10 µM
# [20] = target: Tyrosine-protein kinase SYK (Homo sapiens) (UniProt P43405); details: at 1 µM
# Sequence of SRSF protein kinase 1 (Homo sapiens) (Q96SB4 whole entry): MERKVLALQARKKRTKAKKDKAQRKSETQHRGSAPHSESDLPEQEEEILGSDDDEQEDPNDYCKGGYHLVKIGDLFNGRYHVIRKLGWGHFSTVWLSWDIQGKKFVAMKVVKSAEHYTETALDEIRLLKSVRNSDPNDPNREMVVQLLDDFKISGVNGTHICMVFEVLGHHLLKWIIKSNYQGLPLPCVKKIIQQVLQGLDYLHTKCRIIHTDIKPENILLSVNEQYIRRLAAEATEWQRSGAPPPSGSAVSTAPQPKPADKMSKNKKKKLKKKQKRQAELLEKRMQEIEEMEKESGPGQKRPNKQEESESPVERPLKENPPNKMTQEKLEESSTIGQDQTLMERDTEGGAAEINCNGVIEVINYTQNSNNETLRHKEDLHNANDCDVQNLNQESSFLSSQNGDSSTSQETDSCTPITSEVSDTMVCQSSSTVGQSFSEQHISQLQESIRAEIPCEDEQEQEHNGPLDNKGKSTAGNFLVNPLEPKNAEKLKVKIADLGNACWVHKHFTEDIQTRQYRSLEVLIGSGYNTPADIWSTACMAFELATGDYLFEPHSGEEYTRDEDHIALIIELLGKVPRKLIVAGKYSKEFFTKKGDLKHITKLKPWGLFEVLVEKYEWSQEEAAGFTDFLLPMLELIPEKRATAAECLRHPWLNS
# Sequence of Mitogen-activated protein kinase 11 (Homo sapiens) (Q15759 whole entry): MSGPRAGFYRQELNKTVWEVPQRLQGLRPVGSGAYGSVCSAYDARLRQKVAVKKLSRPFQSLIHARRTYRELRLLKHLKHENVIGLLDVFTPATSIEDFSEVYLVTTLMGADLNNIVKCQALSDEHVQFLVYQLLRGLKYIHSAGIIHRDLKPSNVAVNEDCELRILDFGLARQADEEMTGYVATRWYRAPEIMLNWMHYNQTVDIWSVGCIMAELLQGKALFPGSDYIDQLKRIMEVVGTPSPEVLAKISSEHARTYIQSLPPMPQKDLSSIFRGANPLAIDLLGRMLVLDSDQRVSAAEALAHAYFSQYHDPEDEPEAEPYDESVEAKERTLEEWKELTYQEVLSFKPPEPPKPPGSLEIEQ
# Sequence of SRSF protein kinase 2 (Homo sapiens) (P78362 whole entry, looked up): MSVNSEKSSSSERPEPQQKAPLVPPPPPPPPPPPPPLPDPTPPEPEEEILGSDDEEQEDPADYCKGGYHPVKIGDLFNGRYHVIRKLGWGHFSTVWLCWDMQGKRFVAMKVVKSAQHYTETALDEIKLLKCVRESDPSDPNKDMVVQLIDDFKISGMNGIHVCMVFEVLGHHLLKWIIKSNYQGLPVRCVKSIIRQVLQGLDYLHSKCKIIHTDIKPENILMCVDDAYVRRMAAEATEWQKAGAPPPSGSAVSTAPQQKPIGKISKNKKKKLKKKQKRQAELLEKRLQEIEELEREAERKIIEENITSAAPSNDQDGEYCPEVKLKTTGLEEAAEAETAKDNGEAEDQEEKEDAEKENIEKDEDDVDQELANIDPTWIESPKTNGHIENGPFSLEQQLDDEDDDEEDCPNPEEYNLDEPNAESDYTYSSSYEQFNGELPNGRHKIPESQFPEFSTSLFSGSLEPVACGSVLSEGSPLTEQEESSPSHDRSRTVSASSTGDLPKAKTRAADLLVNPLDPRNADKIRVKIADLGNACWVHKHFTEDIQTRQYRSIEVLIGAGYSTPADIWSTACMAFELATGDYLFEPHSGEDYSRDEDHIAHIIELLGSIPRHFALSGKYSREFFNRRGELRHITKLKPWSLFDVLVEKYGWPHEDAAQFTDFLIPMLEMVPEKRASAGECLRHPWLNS
# Sequence of Serine/threonine-protein kinase PLK2 (Homo sapiens) (Q9NYY3 whole entry, looked up): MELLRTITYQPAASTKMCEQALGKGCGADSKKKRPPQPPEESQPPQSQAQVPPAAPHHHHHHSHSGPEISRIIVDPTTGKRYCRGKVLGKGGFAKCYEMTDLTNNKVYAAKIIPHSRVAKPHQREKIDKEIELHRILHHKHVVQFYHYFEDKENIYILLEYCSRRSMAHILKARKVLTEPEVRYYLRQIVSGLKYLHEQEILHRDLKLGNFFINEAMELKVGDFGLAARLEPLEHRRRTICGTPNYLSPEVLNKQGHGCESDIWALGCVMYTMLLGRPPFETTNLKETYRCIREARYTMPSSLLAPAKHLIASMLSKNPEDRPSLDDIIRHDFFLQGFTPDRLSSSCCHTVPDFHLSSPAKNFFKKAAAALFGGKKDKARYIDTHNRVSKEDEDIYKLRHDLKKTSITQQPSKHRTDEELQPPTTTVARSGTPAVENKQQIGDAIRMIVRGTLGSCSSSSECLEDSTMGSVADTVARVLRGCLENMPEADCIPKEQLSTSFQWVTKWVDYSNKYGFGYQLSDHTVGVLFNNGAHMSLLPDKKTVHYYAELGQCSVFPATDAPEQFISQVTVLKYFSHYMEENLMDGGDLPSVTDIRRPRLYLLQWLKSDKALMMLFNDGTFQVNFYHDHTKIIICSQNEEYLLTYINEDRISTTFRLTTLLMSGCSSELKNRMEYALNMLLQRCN
# Sequence of Serine/threonine-protein kinase SIK1 (Homo sapiens) (P57059 whole entry): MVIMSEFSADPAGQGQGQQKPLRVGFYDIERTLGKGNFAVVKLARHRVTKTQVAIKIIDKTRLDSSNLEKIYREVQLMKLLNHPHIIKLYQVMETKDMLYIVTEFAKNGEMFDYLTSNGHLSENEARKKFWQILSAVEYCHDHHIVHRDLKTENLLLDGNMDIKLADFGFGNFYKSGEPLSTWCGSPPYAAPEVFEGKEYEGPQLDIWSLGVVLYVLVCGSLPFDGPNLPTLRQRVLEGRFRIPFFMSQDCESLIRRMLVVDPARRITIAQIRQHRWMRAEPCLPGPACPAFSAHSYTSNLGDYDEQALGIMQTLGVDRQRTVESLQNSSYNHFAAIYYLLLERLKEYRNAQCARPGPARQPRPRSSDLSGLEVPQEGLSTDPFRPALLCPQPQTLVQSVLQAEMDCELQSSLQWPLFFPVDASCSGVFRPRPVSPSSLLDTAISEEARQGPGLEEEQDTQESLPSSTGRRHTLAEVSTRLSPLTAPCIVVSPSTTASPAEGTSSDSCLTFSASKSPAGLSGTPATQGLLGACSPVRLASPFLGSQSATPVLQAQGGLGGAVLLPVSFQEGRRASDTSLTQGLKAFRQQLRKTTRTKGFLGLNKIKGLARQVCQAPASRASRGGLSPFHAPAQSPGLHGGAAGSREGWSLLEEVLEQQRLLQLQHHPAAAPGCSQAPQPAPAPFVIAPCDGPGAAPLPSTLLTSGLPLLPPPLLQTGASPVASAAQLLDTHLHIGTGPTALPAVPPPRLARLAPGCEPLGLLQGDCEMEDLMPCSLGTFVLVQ
# Sequence of Serine/threonine-protein kinase 33 (Homo sapiens) (Q9BYT3 whole entry, looked up): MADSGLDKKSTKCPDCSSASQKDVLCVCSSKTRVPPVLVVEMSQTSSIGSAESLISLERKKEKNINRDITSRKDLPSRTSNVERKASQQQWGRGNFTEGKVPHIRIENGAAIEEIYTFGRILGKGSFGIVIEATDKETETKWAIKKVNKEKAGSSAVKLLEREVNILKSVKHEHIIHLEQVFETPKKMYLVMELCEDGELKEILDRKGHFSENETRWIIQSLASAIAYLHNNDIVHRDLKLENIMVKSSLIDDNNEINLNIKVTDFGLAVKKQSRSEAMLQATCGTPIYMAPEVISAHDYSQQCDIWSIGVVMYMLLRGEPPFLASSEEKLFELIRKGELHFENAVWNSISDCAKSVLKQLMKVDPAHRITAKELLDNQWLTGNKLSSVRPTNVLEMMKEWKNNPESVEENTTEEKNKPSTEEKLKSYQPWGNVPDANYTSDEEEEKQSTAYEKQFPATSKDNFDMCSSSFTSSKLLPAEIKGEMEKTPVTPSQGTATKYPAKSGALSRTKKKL
SMILES,residual activity [1],residual activity [2],residual activity [3],residual activity [4],residual activity [5],residual activity [6],residual activity [7],residual activity [8],residual activity [9],residual activity [10],residual activity [11],residual activity [12],residual activity [13],residual activity [14],residual activity [15],residual activity [16],residual activity [17],residual activity [18],residual activity [19],residual activity [20]
CC(C)n1cnc2c(NCc3ccccc3)nc(NCCCO)nc21,100%,109%,76%,90%,97%,105%,79%,67%,76%,116%,100%,78%,37%,93%,37%,93%,71%,94%,88%,103%
CNc1cc2c(Nc3cccc(Br)c3)ncnc2cn1,98%,93%,110%,95%,81%,75%,111%,79%,96%,43%,57%,93%,97%,98%,92%,96%,93%,106%,89%,117%
Cc1ccc(NC2=CC(=O)c3sc(C)nc3C2=O)cc1,102%,100%,98%,96%,87%,92%,103%,82%,83%,109%,91%,97%,96%,98%,87%,88%,92%,95%,93%,99%
CC(C)n1cnc2/c(=N/c3cccc(Cl)c3)nc(NCCO)[nH]c21,101%,94%,103%,99%,89%,110%,105%,83%,82%,90%,28%,41%,-2%,27%,2%,78%,28%,61%,22%,79%
O=C1c2ccccc2-[n+]2ccc3c([nH]c4ccccc43)c21,94%,89%,103%,96%,88%,95%,73%,76%,80%,116%,104%,90%,93%,101%,87%,86%,86%,95%,101%,93%
CC(=O)O/N=C1\C(=C2\C(=O)Nc3cc(Br)ccc32)Nc2ccccc21,94%,100%,99%,89%,69%,56%,83%,48%,65%,57%,3%,106%,100%,102%,78%,98%,79%,104%,98%,80%
NC(=O)c1ccc2[nH]c(-c3ccc(Oc4ccc(Cl)cc4)cc3)nc2c1,99%,101%,105%,101%,90%,174%,112%,104%,103%,108%,107%,94%,64%,81%,76%,96%,85%,90%,93%,109%
N#C/C(=C(\N)Sc1ccc(N)cc1)c1ccccc1C(F)(F)F,104%,101%,95%,90%,81%,98%,100%,117%,93%,104%,85%,99%,99%,108%,82%,92%,93%,100%,98%,73%
O=Nc1c(-c2c(O)[nH]c3ccccc23)[nH]c2ccccc12,101%,90%,90%,82%,59%,28%,61%,24%,56%,43%,8%,90%,66%,96%,67%,43%,8%,97%,82%,49%
COc1ccc(CNc2nc(N(CCO)CCO)nc3c2ncn3C(C)C)cc1,100%,92%,100%,105%,73%,116%,107%,80%,85%,93%,78%,95%,67%,86%,65%,96%,83%,91%,94%,94%
c1ccc2c(-c3ccncc3)c[nH]c2c1,96%,98%,103%,93%,102%,45%,92%,24%,54%,79%,85%,108%,108%,89%,97%,98%,93%,107%,94%,
Ic1cccc(CSc2nnc(-c3ccncc3)o2)c1,102%,92%,104%,94%,71%,64%,84%,78%,81%,92%,100%,97%,102%,88%,79%,86%,80%,97%,97%,98%
O=C1NC(=O)c2cc(Nc3ccc(F)cc3)c(Nc3ccc(F)cc3)cc21,95%,72%,98%,89%,108%,76%,97%,67%,96%,98%,0%,102%,93%,96%,95%,95%,101%,97%,96%,118%
Oc1n[nH]c2nnc(-c3c(-c4ccccc4)nn4ccccc34)cc12,94%,91%,96%,96%,69%,86%,96%,80%,81%,109%,89%,97%,96%,101%,98%,95%,86%,97%,99%,106%
O=c1c2ccccc2[nH]c(=S)n1CCN1CCC(=C(c2ccc(F)cc2)c2ccc(F)cc2)CC1,103%,102%,102%,89%,92%,43%,90%,88%,72%,95%,80%,81%,81%,108%,97%,103%,99%,113%,101%,125%
Oc1ccc(Nc2nc(-c3ccc(Cl)cc3)cs2)cc1,113%,105%,111%,106%,123%,203%,114%,107%,134%,101%,111%,105%,111%,116%,87%,105%,100%,110%,100%,117%
O=C1Nc2cc(Br)ccc2/C1=C1/Nc2ccccc2/C1=N\O,97%,92%,89%,92%,28%,14%,47%,55%,64%,18%,8%,98%,84%,88%,70%,73%,72%,97%,96%,70%
Nc1n[nH]c2nnc(-c3c(-c4ccccc4)nn4ccccc34)cc12,94%,66%,99%,88%,95%,123%,87%,64%,80%,85%,63%,92%,69%,100%,83%,96%,86%,99%,96%,92%
COc1ccc(C(=O)Nc2sc3c(c2C(N)=O)CCCC3)cc1OC,96%,105%,100%,91%,85%,109%,99%,52%,90%,91%,91%,84%,95%,89%,89%,91%,97%,98%,97%,126%
O=C(O)c1ccc2c3c1cccc3c(=O)n1c3ccccc3nc21,116%,48%,119%,100%,91%,103%,116%,85%,83%,106%,83%,78%,21%,91%,33%,99%,59%,100%,94%,100%
CO[C@H]1[C@@H](OC)C[C@H](C)[C@@H](OC)C2=CC(=O)C=C(NC(=O)/C(C)=C/C=C/[C@H](OC)[C@@H](OC(N)=O)/C(C)=C/[C@@H]1C)C2=O,98%,102%,89%,96%,98%,78%,97%,76%,93%,82%,54%,104%,102%,104%,91%,98%,98%,100%,91%,110%
O=C(Nc1cccc(Nc2nccc(Nc3cccc(C(F)(F)F)c3)n2)c1)C1CC1,103%,88%,107%,95%,84%,66%,108%,89%,78%,58%,50%,107%,87%,96%,90%,102%,89%,102%,73%,79%
CC[n+]1c(/C=C/N(C)c2ccccc2)n(-c2ccccc2)c2ccc(-c3nc4ccccc4s3)cc21,107%,101%,105%,97%,118%,65%,109%,80%,69%,115%,125%,114%,124%,106%,99%,89%,82%,91%,95%,103%
CCC(=O)Nc1ccc2ncnc(Nc3cccc(Br)c3)c2c1,91%,88%,100%,102%,107%,114%,105%,77%,95%,68%,13%,102%,98%,89%,74%,91%,98%,104%,98%,125%
O=C1NC(=O)/C(=C\c2ccc3nccnc3c2)S1,95%,102%,93%,50%,118%,73%,103%,75%,93%,74%,83%,99%,49%,96%,58%,86%,53%,94%,73%,104%
O=C1NC(=O)c2c1c1c3ccccc3[nH]c1c1[nH]c3cc(Br)ccc3c21,105%,107%,101%,94%,44%,50%,64%,69%,78%,111%,83%,82%,96%,83%,77%,94%,88%,93%,94%,104%
Oc1c2ccccc2c2c3c(cccc13)N=N2,88%,79%,96%,73%,60%,24%,71%,33%,58%,96%,48%,98%,87%,97%,57%,61%,16%,85%,61%,
